# From PubChem BioAssay
# This is one part of a sample in which hits are shown more often than they occur.
# DUX4 inh – inhibitors of DUX4-driven ZSCAN4 reporter expression, primary screen, 293T cells, Gaussia and Italica luciferase; 293T-iDUX4 ZSCAN4-Gaussia luciferase reporter, 24 h; active compounds read low; activity change, negative = inhibition, % (concentration not given with the values); 37,000 compounds, 0.8% hits; AID 1224904, 2016;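 active means mean inhibition of at least 10% in the main channel, exceeding the control channel by a set limit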;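 further: 0% = median of neutral control wells and -100% = median of positive control wells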
# Active calls of the source: *; ! = a repeat was not active.
SMILES,DUX4 inh
COc1ccc(CN2CC3(C2)CN(Cc2ccc4c(c2)OCO4)[C@H](CO)c2[nH]c4cc(OC)ccc4c23)cc1,-58*
COc1cccc(-c2ccc(C3[C@@H]4CN(S(=O)(=O)c5cccc(Cl)c5)C[C@H]3N4)cc2)c1 (stereo partly specified),-7
O=C1N[C@H](Cc2ccccc2)COCc2cn(nn2)CC[C@@H]1Cc1ccc(Cl)cc1,4
O=C(c1ccncc1)N1C[C@@H]2N[C@H](C1)C2c1ccc(-c2ccncc2)cc1 (stereo partly specified),5
COc1ccc2c3c([nH]c2c1)[C@@H](CO)N(C(=O)CN1CCOCC1)CC31CN(C(=O)NC(C)C)C1,4
OC[C@H]1Nc2ccc(-c3cccc(F)c3)cc2[C@H]2[C@@H]1CCN2Cc1ccc(F)cc1,-32*
COc1ccc(CN2CC3(CCN(C(=O)Nc4cccc(F)c4)CC3)c3c([nH]c4cc(OC)ccc34)[C@@H]2CO)cc1,-6
CC=Cc1ccc2n(c1=O)C[C@H]1[C@H](CO)[C@@H](C(=O)Nc3ccccc3)N(CC3CC3)[C@@H]21 (mixture of isomers),-5
CCC(=O)N1CCCCN2[C@H](C1)[C@@H](c1ccc(-c3cccc(C#N)c3)cc1)[C@@H]2CO,4
C[C@H](CO)N1C[C@H](C)[C@@H](CN(C)S(=O)(=O)c2ccc(F)cc2)OCc2ccccc2-c2c(n(C)c3ccccc23)C1=O,-3
CN1CCN(C(=O)C[C@H]2C[C@@H]3c4cc(NC(=O)C5CCC5)ccc4O[C@@H]3[C@@H](CO)O2)CC1,7
COc1ccc(C[C@@H]2CCn3cc(nn3)COC[C@H](C(C)C)NC2=O)cc1,1
COc1cccc(CN2C[C@@H]3N[C@H](C2)C3c2ccc(-c3ccncc3)cc2)c1 (stereo partly specified),-26*!
CN(C)CC#Cc1ccc([C@@H]2[C@H](CO)N3CCCCN(C(=O)Nc4cc(F)ccc4F)C[C@@H]23)cc1,20
Fc1ccc(-c2ccc(C3[C@@H]4CN(Cc5cccc(F)c5)C[C@H]3N4)cc2)cc1 (stereo partly specified),-36*!
C[C@H]1COCc2cn(nn2)CC[C@@H](Cc2ccccc2)C(=O)N1,2
CC(C)CC#Cc1ccc([C@@H]2[C@H](CO)N3CCCCN(S(=O)(=O)c4ccc(F)cc4)C[C@@H]23)cc1,1
O=C(NC1CCCC1)N1CCCCN2[C@H](C1)[C@H](c1ccc(-c3ccccc3)cc1)[C@@H]2CO,1
C/C=C/c1ccc([C@@H]2[C@@H](CO)N3CCCCN(S(=O)(=O)c4ccc(F)cc4)C[C@H]23)cc1,-8
O=C(Nc1ccccc1)N1C[C@@H]2N[C@H](C1)C2c1ccc(-c2cccnc2)cc1 (stereo partly specified),-52*
CCCC(=O)N1CC2(CN[C@H](CO)c3c2c2ccc(OC)cc2n3C)C1,10
O=C(c1ccc(F)cc1)N1CC[C@@H]2[C@H]1c1cc(C#Cc3ccccc3F)ccc1N[C@@H]2CO,-1
COc1ccc(S(=O)(=O)N2CC[C@@H]3[C@H]2c2cc(-c4ccc(C#N)cc4)ccc2N[C@@H]3CO)cc1,10
OC[C@H]1Nc2ccc(C#Cc3ccc(F)cc3)cc2[C@@H]2[C@H]1CCN2Cc1nccs1,0
O=C(C1CCCC1)N1C[C@@H]2N[C@H](C1)C2c1ccc(-c2ccncc2)cc1 (stereo partly specified),-28*!
SMILES,DUX4 inh
C/C=C/c1ccc([C@H]2[C@H](CO)N(C(=O)c3cnccn3)C23CN(C(=O)C2CC2)C3)cc1,5
CN(C)C(=O)c1cccc(-c2ccc(C3[C@@H]4CN(C(=O)Cc5ccccc5)C[C@H]3N4)cc2)c1 (stereo partly specified),9
O=C(C1CCOCC1)N1CC2(C1)[C@H](c1ccccc1)[C@@H](CO)N2Cc1ccc(Cl)cc1,-3
CC(C)NC(=O)N1CC2(C1)[C@@H](c1ccccc1)[C@H](CO)N2C(=O)C1CC1,4
O=C(C[C@@H]1C=C[C@@H](NC(=O)c2ccc(F)cc2)[C@H](CO)O1)NCCc1ccncc1,3
COc1ccc2c3c(n(C)c2c1)[C@H](CO)N(CC1CC1)CC31CCN(C(=O)CC2CC2)CC1,-4
CN(C)C(=O)c1ccc(-c2ccc(C3[C@@H]4CN(Cc5cncnc5)C[C@H]3N4)cc2)cc1 (stereo partly specified),17
COc1ccc(S(=O)(=O)N2[C@@H]3CNC[C@H]2C3c2ccc(-c3cccc(OC)c3)cc2)cc1 (stereo partly specified),10
CCCC(=O)N1CCC2(CC1)CN[C@@H](CO)c1c2c2ccc(OC)cc2n1C,6
Cc1cccc(-c2ccc([C@@H]3[C@@H](CO)N4CCCCN(Cc5ccncc5)C[C@H]34)cc2)c1,-5
CCCC(=O)N1CCC2(CC1)CN(Cc1ccc(Cl)cc1)[C@@H](CO)c1[nH]c3cc(OC)ccc3c12,-50*
OC[C@H]1[C@@H](c2ccc(-c3cccc(F)c3)cc2)[C@H]2CN(Cc3cncnc3)CCCCN21,5
O=C(C[C@@H]1CC[C@@H](NC(=O)c2ccccn2)[C@@H](CO)O1)NCc1cc(F)cc(F)c1,-1
CCCNC(=O)N1CC2(C1)CN(C(=O)COC)[C@H](CO)c1c2c2ccc(OC)cc2n1C,15
Cc1noc(C)c1NC(=O)Nc1cccc2c1O[C@H](CN(C)Cc1ccc(C(=O)Nc3ccccc3N)cc1)[C@@H](C)CN([C@@H](C)CO)C2=O,0
CN(C)C(=O)c1ccc(-c2ccc([C@H]3[C@@H](CO)N4CCCCN(CCC(F)(F)F)C[C@@H]34)cc2)cc1,6
CC(C)CC#Cc1ccc([C@H]2[C@@H](CO)N3C(=O)CN(C(=O)NC(C)C)C[C@H]23)cc1,-1
CCN1[C@@H]2c3ccc(-c4cccc(F)c4)c(=O)n3C[C@@H]2[C@@H](CO)[C@@H]1C(=O)N(C)C,3
COc1ccc2c3c(n(C)c2c1)[C@@H](CO)N(C(C)=O)CC31CN(C(=O)NC(C)C)C1,10
C/C=C/c1ccc([C@@H]2[C@H](CO)N3CCCCN(C(=O)Nc4ccc(OC)cc4)C[C@@H]23)cc1,18
C[C@H](O)C#Cc1ccc([C@H]2[C@H]3CN(S(=O)(=O)c4ccccc4)CCCCN3[C@H]2CO)cc1,2
COCC#Cc1ccc([C@H]2[C@H]3CN(Cc4cccnc4)CCCCN3[C@H]2CO)cc1,29
CCC(=O)N1CC2(C1)CN(C(=O)Cc1ccccc1)[C@@H](CO)c1c2c2ccc(OC)cc2n1C,1
O=C(c1ccc2c(c1)OCO2)N1CC[C@@H]2[C@H]1c1cc(-c3ccccc3)ccc1N[C@@H]2CO,6
COc1cccc(CN2[C@@H]3CNC[C@H]2C3c2ccc(-c3ccc(C#N)cc3)cc2)c1 (stereo partly specified),4
C/C=C/c1ccc([C@H]2[C@@H](CO)N3CCCCN(S(=O)(=O)c4cccc(C)c4)C[C@@H]23)cc1,-44*
O=C(Nc1ccccc1F)N1CCCCN2[C@H](CO)[C@@H](c3ccc(C#Cc4cccnc4)cc3)[C@H]2C1,-3
Cc1cccc(-c2ccc(C3[C@@H]4CN(C(=O)Nc5ccccc5)C[C@H]3N4)cc2)c1 (stereo partly specified),-2
COc1ccc(CN2CC3(CN(C(=O)c4ccccc4)C3)c3c([nH]c4cc(OC)ccc34)[C@@H]2CO)cc1,-51*
